# Test results reported in PubChem BioAssay (NCATS).
# Records with an inconclusive call do not appear. Activity calls are given as the source filed them. Calls come from the whole dose curve; as a rule, active = well fitted inhibition curve with a large enough effect; inconclusive = small, poorly fitted or top-dose-only effect; inactive = no such curve, though single readings can be large or run the other way.
# Molecular target: Retinaldehyde dehydrogenase 3 (Homo sapiens) (UniProt P47895)
# Assay: qHTS for Inhibitors of the Aldehyde Dehydrogenase Family (ALDH1A3) Validation screen (AID 2061312); note: nearly all actives have a fitted effect of over 45% in size
# Details: ALDH1A3 enzyme inhibition qHTS validation, fluorescence; series mostly up to 84.7 µM; activity change, negative = inhibition: at the top concentration
# % is set by controls: 0 for no effect and ±100 for the full control effect.
row,Structure (SMILES),"activity change, negative = inhibition"
1,NC(=O)c1cccc2cn(-c3ccc(C4CCCNC4)cc3)nc12 (stereo not given),27.1% (inactive)
2,CC(C)S(=O)(=O)NC[C@H](C)c1ccc(-c2ccc(CCNS(C)(=O)=O)cc2)cc1,37.3% (inactive)
3,Cc1cc(-c2nc(-c3ccc(OC(F)(F)F)cc3)no2)nn1Cc1ccnc(N2CCN(C3CC3)CC2)c1,2.75% (inactive)
4,Cc1cc(C(=O)Cn2cc(C#N)ccc2=O)c(C)n1Cc1ccccc1,2.09% (inactive)
5,COc1cc2ncnc(Oc3ccc(CC(=O)Nc4cnn(C(C)C)c4)cc3)c2cc1OC,118% (inactive)
6,CC(C)(C)c1ccc(S(=O)(=O)NCc2ccc(C(=O)Nc3cccnc3)cc2)cc1,13.6% (inactive)
7,c1ccc(C(OC2CCN(CCCc3nn[nH]n3)CC2)c2ccccc2)cc1,24.4% (inactive)
8,C[C@@H]1C(=O)O[C@H]2CC34[C@H]5C[C@@H](C(C)(C)C)C36[C@@H](OC(=O)[C@@H]6O)OC4(C(=O)O5)[C@]21O (stereo not given in full),12.8% (inactive)
9,Clc1ccccc1CNCC1CCC(CNCc2ccccc2Cl)CC1 (stereo not given),-22.8% (inactive)
10,O=S(=O)(Cc1ccccc1)Nc1ccc(-c2ccc3c(cnn3-c3ccc(F)cc3)c2)c(C(F)(F)F)c1,-9.06% (inactive)
11,CCC(C)c1ccc(NC(=O)Cn2cnc3c2c(=O)n(C)c(=O)n3C)cc1 (stereo not given),3.29% (inactive)
12,COC(=O)C(CC1CCCC1)c1ccc(S(C)(=O)=O)cc1 (stereo not given),-0.753% (inactive)
13,CCNC(=O)C1CC(F)(c2ccc(CN3CCCC3)c(F)c2)C1 (stereo not given),-7.78% (inactive)
14,CC[C@H](C(=O)Nc1ccccc1N1CCCC1)c1ccccc1,1.05% (inactive)
15,CCc1c(CC(N)=O)c2cc(OCCCP(=O)(O)O)ccc2n1Cc1ccccc1,-0.684% (inactive)
16,Nc1c(-c2ccccc2)nc(Cl)c2c(O)n[nH]c(=O)c12,91.5% (inactive)
17,CCCCOC(=O)NC(=O)C1c2ccccc2Oc2ccccc21,30.7% (inactive)
18,CC(C)N(CCCCOCC(=O)NS(C)(=O)=O)c1cnc(-c2ccccc2)c(-c2ccccc2)n1,53.7% (inactive)
19,CC(c1ncncc1F)C(O)(Cn1cncn1)c1ccc(F)cc1F (stereo not given),8.1% (inactive)
20,CNc1cc2[nH]c(=O)n(-c3ccc(NC(=O)NS(=O)(=O)c4ccc(Cl)s4)cc3)c(=O)c2cc1F,29.3% (inactive)

row,Structure (SMILES),"activity change, negative = inhibition"
1,CC(C)[C@@H](c1ccc(C(F)(F)F)cc1CN(Cc1cc(C(F)(F)F)cc(C(F)(F)F)c1)c1nnn(C)n1)N1CCC(C(=O)O)CC1,4.07% (inactive)
2,O=S(=O)(Nc1ccccc1N1CCCCC1)c1ccc(Cl)s1,-26.3% (inactive)
3,CCOC(=O)CCN(C(=O)c1ccc2c(c1)nc(CNc1ccc(C(=N)N)cc1)n2C)c1ccccn1,1.83% (inactive)
4,CC(OC1OCCN(Cc2n[nH]c(=O)[nH]2)C1c1ccc(F)cc1)c1cc(C(F)(F)F)cc(C(F)(F)F)c1 (stereo not given),-23% (inactive)
5,O=C(N[C@H](Cc1ccccc1)C(=O)O)c1sc2cc(F)ccc2c1Cl,-12.9% (inactive)
6,O=C(NCc1cccc(O)c1)c1cc2cc(F)ccc2[nH]1,-19.6% (inactive)
7,CNC(=O)COC(=O)NCCC1CCN(c2cccc(C)n2)CC1,-27.7% (inactive)
8,Cn1ncnc1COc1nn2c(-c3cc(F)ccc3F)nnc2cc1C(C)(C)C,29.7% (inactive)
9,CNC(=O)c1ccccc1Nc1nc(Nc2ccc(N3CCNCC3)cc2)ncc1Cl,5.7% (inactive)
10,COc1cc(Nc2nc3c(s2)CCCC3c2ccc(F)cc2)ccc1-n1cnc(C)c1 (stereo not given),237% (inactive)
11,CN(C)C(=O)NC1CCC(CCN2CCN(c3cccc(Cl)c3Cl)CC2)CC1 (stereo not given),7.05% [at 20.1 µM] (inactive)
12,CCOc1ccc(NC(=S)N2CCC(C(O)(c3ccccc3)c3ccccc3)CC2)cc1,140% (inactive)
13,COc1ccncc1C(=O)NC(=O)Nc1ccc(-c2ccccc2)c(C(F)(F)F)c1,14.6% (inactive)
14,O=C(CCCN1CCN(c2ccccn2)CC1)c1ccc(F)cc1,79.8% (inactive)
15,COc1ccc(C(=O)NCc2cc(C(C)C)no2)cc1OC1CCN(C)CC1,1.2% (inactive)
16,CCCc1ccc(OCC(=O)N(Cc2nc(-c3cccnc3)no2)C(C)C)cc1,0.623% (inactive)
17,CN[C@H](CNC(=O)N1CCC[C@@H]([C@@H](OCCNC(=O)OC)c2cccc(Cl)c2)C1)C[C@H]1CCCOC1,-25.4% (inactive)
18,Cc1c(OCc2cccc(-c3ccc(C(=O)O)cc3)c2)cc2c(c1C)C(=O)C(C1CCCC1)C2 (stereo not given),-0.999% (inactive)
19,CCO[C@H]1CN(C2CCC(O)(c3ccc4c(c3)OCO4)CC2)C[C@@H]1NC(=O)CNC(=O)c1cccc(C(F)(F)F)c1 (stereo not given in full),78.6% (inactive)
20,O=C(NCCCn1ccnc1)c1cc(-c2ccco2)on1,41.4% (inactive)
